mHTT-CaM PPI inh: disrupts binding of mutant huntingtin to calmodulin. 3.6% of 190,000 active. inhibition, % at 15 µM. P42858. AlphaScreen His-mHTT/GST-CaM binding, luminescence. AID 1671202;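 note: 0% = both proteins with DMSO and 100% = one protein alone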
Pf apPOL block: Pf-apPOL DNA polymerase inhibition; Recombinant Pf-apPOL, molecular beacon fluorescence, 1.5 h; inhibition, % at 10 µM; 0.25% of 210,000 active; AID 1794808
* hit, by the source's call. Hits are enriched below; roughly 3.6% of the tested compounds scored in any of these assays. Cut-off read from the data, not from the text of the source: active = inhibition above about 50%; inactive = the rest.

`CC1CCN(CC(=O)N2N=C(c3ccccc3Cl)CC2c2cccn2C)CC1` (centres undefined) gave mHTT-CaM PPI inh 84* and Pf apPOL block -3.
For CCCS(=O)(=O)N1CCc2ccc(NC(=O)Nc3c(F)cccc3F)cc2C1 the results were mHTT-CaM PPI inh -4 and Pf apPOL block -2.
For O=[N+]([O-])c1cc2c(cc1C=Nc1ccc(Cl)c(Cl)c1)OCO2 the results were mHTT-CaM PPI inh 41 and Pf apPOL block 3.
For CC(C)C(C(=O)O)N1C(=O)C(=Cc2ccccc2)SC1=S (centres undefined) the results were mHTT-CaM PPI inh 3 and Pf apPOL block -17.
For O=S(=O)(O)c1cc(I)c(O)c2ncccc12 the results were mHTT-CaM PPI inh 100* and Pf apPOL block -194.
`COc1ccccc1C(CCN(Cc1ccccc1)C(C)=O)c1ccc2c(c1)OCO2` (centres undefined) gave mHTT-CaM PPI inh 99* and Pf apPOL block -4.
CCC1(CC)OC(c2c([N+](=O)[O-])cc([N+](=O)[O-])cc2[N+](=O)[O-])Nc2ccccc21 (centres undefined) was read as mHTT-CaM PPI inh 79* and Pf apPOL block 0.
`CC(C)c1ccc(/C=C/C(=O)Nc2nc3ccc(S(C)(=O)=O)cc3s2)cc1` gave mHTT-CaM PPI inh 10 and Pf apPOL block -5.
For COc1ccc(C2/C=C\CN(CC3CC3)[C@@H](Cc3ccccc3)C(=O)N2Cc2ccc(F)cc2)cc1 (some centres undefined) the results were mHTT-CaM PPI inh 42 and Pf apPOL block -1.
Screening Cc1ccc2c(C)nc(N=C(N)N)nc2c1 returned mHTT-CaM PPI inh 7 and Pf apPOL block 5.
For COc1ccc(Cl)cc1NC(=O)N1CCCN(C2CCN(CC3CC3)C2=O)CC1 (centres undefined) the results were mHTT-CaM PPI inh 14 and Pf apPOL block -6.
Cc1cc(C)c2ccc(CO)nc2c1O was read as mHTT-CaM PPI inh 0 and Pf apPOL block -11.
COc1ccc(-c2coc3c(CN4CCCC(C)C4)c(O)ccc3c2=O)cc1 (centres undefined) was read as mHTT-CaM PPI inh 6 and Pf apPOL block -14.
For CN1C(=O)Cc2ccccc2C1C(=O)NCc1cc(F)ccc1F (centres undefined) the results were mHTT-CaM PPI inh 1 and Pf apPOL block 2.
For OCc1nc2ccccc2n1Cc1ccc(Br)cc1 the results were mHTT-CaM PPI inh 7 and Pf apPOL block -1.
COc1cccc(-c2nc(C3CCN(C(=O)c4ccc(Br)cc4)CC3)no2)c1 was read as mHTT-CaM PPI inh 49 and Pf apPOL block 2.
COc1cc(NCc2ccccc2Cl)cc(OC)c1 was read as mHTT-CaM PPI inh 75* and Pf apPOL block 3.
Screening COc1ccc(-c2cccc([C@H]3[C@@H]4C=CCC[C@@]4(C)C(=O)N3Cc3ccccc3)c2)cc1 returned mHTT-CaM PPI inh 70* and Pf apPOL block -8.
Screening CCC(=O)NC(c1ccc2c(c1)OCO2)c1cc(Cl)c2cccnc2c1O (centres undefined) returned mHTT-CaM PPI inh 96* and Pf apPOL block -2.
For COc1ccc(/C=C2/C(=O)N(c3cc(Cl)ccc3Cl)N=C2C)cc1 the results were mHTT-CaM PPI inh 3 and Pf apPOL block -3.
`O=C1c2ccccc2-c2onc3c(N4CCOCC4)cc(Nc4cccc(F)c4)c1c23` gave mHTT-CaM PPI inh -6 and Pf apPOL block -1.
Screening CCOc1ccc(C(=O)N2CCC(c3noc(-c4ccccc4C)n3)CC2)cc1OCC returned mHTT-CaM PPI inh 11 and Pf apPOL block -4.
CC(C)Oc1ccc(Br)cc1/C=C(\C#N)c1nn(CCO)c(N)c1C#N was read as mHTT-CaM PPI inh 54* and Pf apPOL block -4.
O=C(Cc1nc(-c2ccccn2)n[nH]1)Nc1cc(F)ccc1F was read as mHTT-CaM PPI inh 95* and Pf apPOL block -9.
`CCn1c(=O)c2c(ncn2Cc2ccccc2C)n(-c2cccc(F)c2)c1=O` gave mHTT-CaM PPI inh -3 and Pf apPOL block 0.
For COCCN=C1Nc2ccccc2NC12CCCN(C(=O)Cc1ccc(Cl)cc1)C2 (centres undefined) the results were mHTT-CaM PPI inh 100* and Pf apPOL block -7.
COc1cccc(C2Oc3ccccc3C3CC(c4cccs4)=NN32)c1O (centres undefined) was read as mHTT-CaM PPI inh 51* and Pf apPOL block 8.
Screening O=C(O)CCn1c2c(sc1=O)C1c3ccccc3OCC1CS2 (centres undefined) returned mHTT-CaM PPI inh 26 and Pf apPOL block 1.
CCc1ccc(NC(=O)N2CCc3c(c(COCc4ccccc4)nn3C)C2)cc1 was read as mHTT-CaM PPI inh 20 and Pf apPOL block -3.
O=C(Nc1cccc(F)c1)N1CC2CCCN2c2ccccc21 (centres undefined) was read as mHTT-CaM PPI inh 46 and Pf apPOL block -3.
For Cc1ccnc(NC(c2cccc(O)c2)c2ccc3ccc(C)nc3c2O)c1 (centres undefined) the results were mHTT-CaM PPI inh 93* and Pf apPOL block -5.
Screening CCCC1(CO)CCCN1C(=O)c1ccc2cc[nH]c2c1 (centres undefined) returned mHTT-CaM PPI inh 55* and Pf apPOL block 25.
Screening Cc1ccc(S(=O)(=O)N2CCCC2C(=O)Nc2nnc(-c3ccc(C)c(C)c3)o2)cc1 (centres undefined) returned mHTT-CaM PPI inh 46 and Pf apPOL block -42.
For C=CCc1cc(OC)c(O)c(-c2cc(CC=C)cc(OC)c2O)c1 the results were mHTT-CaM PPI inh 61* and Pf apPOL block 2.
For COc1ccc(OC)c(NC(=O)N2CCCC2c2ccccc2C)c1 (centres undefined) the results were mHTT-CaM PPI inh 19 and Pf apPOL block -4.
COc1cc(OC)c2c(-c3ccccc3)cc(=O)oc2c1C(CCN1CCCC(C)C1)c1ccc2c(c1)OCO2 (centres undefined) was read as mHTT-CaM PPI inh 100* and Pf apPOL block -12.
For COc1cccc2c1OC1(CCCCC1)N1N=C(c3cccs3)CC21 (centres undefined) the results were mHTT-CaM PPI inh 43 and Pf apPOL block -24.
`CCC(=O)Nc1cnc(-c2ccc(OC)cc2)nc1` gave mHTT-CaM PPI inh -4 and Pf apPOL block 5.
For O=C(c1cnn2c(C(F)F)cc(C3CC3)nc12)N1CCCC1c1ccc(Cl)cc1 (centres undefined) the results were mHTT-CaM PPI inh 2 and Pf apPOL block -5.
CC1CCN(c2nccc(C(=O)N3CCN(c4cccc(Cl)c4)CC3)n2)CC1 was read as mHTT-CaM PPI inh 11 and Pf apPOL block -2.
`COc1cc(OC)c(OC)cc1C=C1Oc2cc(OS(=O)(=O)c3ccc(F)cc3)ccc2C1=O` gave mHTT-CaM PPI inh 7 and Pf apPOL block -15.
`Cn1ccc2c(-c3ccccc3F)cc3c(c21)C1CCC3C1` (centres undefined) gave mHTT-CaM PPI inh 13 and Pf apPOL block -3.
COc1cccc(C(=O)Nc2cc(Cl)ccc2C)c1 was read as mHTT-CaM PPI inh -11 and Pf apPOL block -4.
